VACV Venus inh: qHTS for Stage-Specific Inhibitors of Vaccinia Orthopoxvirus: Venus Reporter Primary qHTS; Vaccinia virus Venus reporter expression, fluorescence; Potency, µM (titrated, usually from 36.5 µM), for the others: at the top dose activity change, negative = inhibition, actives largely listed as inhibitors; actives 0.46% (n = 330,000); AID 720580, 2013; calls by dose curve; tested in A549 cells; note: nearly all actives have a fitted effect of over 30% in size
HCV inh: qHTS Assay for Inhibitors of Hepatitis C Virus (HCV); Huh7.5.1 HCVcc-Cre infection, luciferase reporter, 44 h; Potency, µM (top dose mostly 41.8 µM), inactives show at the top dose activity change, negative = inhibition, most hits filed as inhibitors; actives 3.4% (n = 340,000); active = well fitted inhibition curve with a large enough effect; inconclusive = small, poorly fitted or top-dose-only effect, or another doubt; inactive = no such curve, though single readings can be large or run the other way
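HCVcc-Cre virus at an moi near 0.5 was added right after compound to cells cultured 4 h from seeding (1,000 cells/well). Luciferase activity was determined 44 h later, 15 min after substrate addition at RT.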
VACV mCherry inh: qHTS for Stage-Specific Inhibitors of Vaccinia Orthopoxvirus: mCherry Reporter Primary qHTS; Vaccinia virus mCherry reporter infection, fluorescence; Potency, µM (series often up to 36.5 µM), for inactives: top-dose activity change, negative = inhibition, most hits filed as inhibitors; actives 0.63% (n = 310,000); AID 720579, 2013; calls by dose curve; tested in A549 cells; note: nearly all actives have a fitted effect of over 35% in size
Lassa entry inh: qHTS for Inhibitors of binding or entry into cells for Lassa Virus; Lassa virus pseudotype entry inhibition, cell reporter; Potency, µM (doses to about 37.9 µM), without a hit: at the highest dose activity change, negative = inhibition, most hits filed as inhibitors; actives 1.2% (n = 300,000); AID 540256, 2011; calls by dose curve; tested in HEK293 cells; note: nearly all actives have a fitted effect of over 50% in size
Marburg entry inh: qHTS for inhibitors of binding or entry into cells for Marburg Virus; Marburg virus pseudotyped entry inhibition, cell reporter; Potency, µM (titrated, usually from 37.8 µM), for inactives: top-dose activity change, negative = inhibition, hits mostly inhibitors; actives 1.8% (n = 300,000); AID 540276, 2011; calls by dose curve; tested in HEK293 cells
* hit, by the source's call; [ ] = another dose, or the depositor's remark. An excerpt weighted towards active compounds, which were near 4.6% of everything screened. % is set by controls: 0 for no effect and ±100 for the full control effect; potency is the fitted concentration of half-maximal effect.

Screening CCN(CC(=O)Nc1c(F)cccc1F)C(=O)c1ccc(N2CCCCC2)c([N+](=O)[O-])c1 returned VACV Venus inh -25.3%, VACV mCherry inh -11.4%, Lassa entry inh 7.08µM* and Marburg entry inh inconclusive.
`COc1ccc(OC)c(NC(=O)C2=C(C)C(=O)OC23CCN(C(C)C)CC3)c1` gave VACV Venus inh -7.5%, VACV mCherry inh -6.0% and Lassa entry inh 11.5%[46.1 µM].
Nc1ncc(S(=O)(=O)c2ccc([N+](=O)[O-])cc2)s1 was read as VACV Venus inh inconclusive, HCV inh 3.2%, VACV mCherry inh 7.08µM*, Lassa entry inh 0.0%[46.1 µM] and Marburg entry inh -15.4%[46.1 µM].
Screening O=C(CN1C(=O)CC(c2ccccc2)Sc2ccccc21)Nc1cccc(Cl)c1 (centres undefined) returned VACV Venus inh -14.4%, VACV mCherry inh -23.3% and Marburg entry inh 2.1%[46.1 µM].
For Nc1ccc(C(=O)OCc2nc3ccccc3s2)cc1 the results were VACV Venus inh -10.6%, HCV inh 4.3%, VACV mCherry inh inactive, Lassa entry inh 7.1%[46.1 µM] and Marburg entry inh inconclusive.
Screening Cc1cc(C)c2c(n1)nn1c(NCCCN(C)C)cc(C)nc21 returned HCV inh 22.4µM*, Lassa entry inh -9.1% and Marburg entry inh inconclusive.
Screening CCOC(=O)C1CCCCN1Cc1nc(N2CCN(C(C)=O)CC2)c2ccccc2n1 (centres undefined) returned VACV Venus inh 8.3% and VACV mCherry inh -8.1%.
For COc1ccc(OC)c(C2=Nn3c(nnc3C3CCCCC3)SC2)c1 the results were VACV Venus inh -25.6%, HCV inh 15.8µM*, VACV mCherry inh inconclusive, Lassa entry inh -15.3% and Marburg entry inh inconclusive.
`COc1cc(NC(=O)OCc2ccccc2)c2ncccc2c1` gave VACV Venus inh -20.7%, HCV inh 14.1µM*, VACV mCherry inh -28.1%, Lassa entry inh -5.0%[46.1 µM] and Marburg entry inh -19.3%[46.1 µM].
O=C(CSc1nc(-c2ccco2)cc(C(F)(F)F)n1)Nc1ccc(C(=O)N2CCCCC2)cc1 was read as VACV Venus inh -28.4%, HCV inh 11.2µM*, VACV mCherry inh -16.2% and Marburg entry inh 6.2%.
COCCNC(=O)CN1CCC(NC(=O)Nc2ccccc2)CC1 was read as HCV inh 7.3%, Lassa entry inh 1.2% and Marburg entry inh 0.5%.
Cc1nc(CC(=O)NCC2Cc3cc(F)cc(-c4ccc(F)c(C)c4)c3O2)cs1 (centres undefined) was read as VACV Venus inh -3.5% and VACV mCherry inh -10.3%.
For O=C1C=C(NCc2ccccc2)c2ccccc2C1=O the results were VACV Venus inh 11.2µM*, HCV inh inconclusive, VACV mCherry inh inconclusive, Lassa entry inh inconclusive and Marburg entry inh inconclusive.
Screening CCCCn1c(=N)n(CCCOc2ccc(F)cc2)c2ccccc21 returned VACV Venus inh inconclusive, VACV mCherry inh inconclusive, Lassa entry inh inconclusive and Marburg entry inh 10µM*.
O=C(Nc1cccc(Cl)c1Cl)c1snnc1-c1ccccc1 was read as VACV Venus inh -6.5%, HCV inh 7.2%, Lassa entry inh inconclusive and Marburg entry inh inconclusive.
For Cc1cc(N2CCN(C(=O)c3ccco3)CC2)nc(-c2ccccc2)n1 the results were VACV Venus inh -20.0%, HCV inh inconclusive, VACV mCherry inh -24.1%, Lassa entry inh 11.2µM* and Marburg entry inh inconclusive.
For COc1ccc(NS(=O)(=O)c2ccc(N3CCOCC3)c(NC(=O)c3ccccc3Cl)c2)cc1 the results were VACV Venus inh -9.8%, HCV inh inconclusive, VACV mCherry inh -24.8%, Lassa entry inh 1.64µM* and Marburg entry inh inconclusive.
`CC(C)Cn1c(N)c(C(=O)COC(=O)/C=C/c2ccccc2)c(=O)n(C)c1=O` gave VACV Venus inh -20.3%, HCV inh 7.08µM*, VACV mCherry inh inconclusive, Lassa entry inh inconclusive and Marburg entry inh 10µM*.
`CC(C)CC(N)c1csc(Nc2cnccn2)n1` (centres undefined) gave VACV Venus inh 10µM* and VACV mCherry inh 11.2µM*.
CC(C)=CCCC(C)=CCON=C1C[C@@H](O)[C@@H](O)[C@@H]2[C@H]3C(=O)N(Cc4ccc5c(c4)OCO5)C(=O)[C@@H]3CC[C@@H]12 was read as Lassa entry inh -0.6%[14.3 µM] and Marburg entry inh -43.7%[14.2 µM].
COc1ccc(CN2CCC3(CC2)c2ccccc2[C@@H](NC(=O)c2ccccc2OC)[C@@H]3O)cc1O was read as VACV Venus inh -12.1% and VACV mCherry inh -22.8%.
Screening CC(C)c1nc2oc3c(N4CCNCC4)ncnc3c2c2c1CCC2 returned VACV Venus inh -14.6%, HCV inh inconclusive and VACV mCherry inh -13.7%.

Assay outcomes as filed in PubChem.
